KKLEB cytotox: cytotoxicity in KKLEB CF airway cells, primary screen, cytotoxicity control for CF NF-kB inhibitor project, cell-based, uHTS, fluorescence assay plates | KKLEB CF airway cells viability, ATPlite luminescence, overnight; active compounds read low; cells stimulated with P. aeruginosa culture filtrate | activity change (cytotoxicity), % at 5 µM | 0.36% of 360,000 active | AID 602141, 2011;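 active means corrected activity change at or below -50% at 5 µM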
TWEAK-Fn14 inh: inhibitors of TWEAK-Fn14 signaling, primary screen, luciferase reporter cells, uHTS; 2% of 360,000 active; inhibition, % at 10 µM; AID 1159606, 2016; TWEAK-stimulated Fn14 reporter cells, luciferase luminescence, 8 h; in the data active means inhibition above about 50%
HIF-2a block: HIF-2a reporter inhibitors, primary screen, luminescence, 786-0 RCC cells. 786-0 RCC cells HIF-2a reporter, luciferase luminescence, overnight. inhibition, % at 18.8 µM. 0.72% of 360,000 active;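 active means inhibition of the luminescence signal of 40% or more relative to plate controls, in a single-dose primary screen at 18.75 µM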
Peg3 prom inh: Peg3 promoter-driven luciferase inhibitors, primary screen, cell-based, HeLa, luciferase luminescence. HeLa PEG-Prom luciferase reporter, overnight. inhibition, % at 20 µM. 1.7% of 360,000 active;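 active means inhibition of at least 50% at 20 µM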
TROY signal inh: inhibitors of TROY-driven NF-kB signaling, primary screen, Q293 LMP1-TROYcd cells, NF-kB luciferase, uHTS | 0.98% of 360,000 active | inhibition, % at 10 µM | Q293 LMP1-TROYcd NF-kB luciferase reporter, 4 h;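 active means compounds whose plate-normalised and pattern-corrected inhibition of the luciferase reporter signal at the single screening dose is 50% or more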
CF NFkB block: inhibitors of PAF-induced NF-kB signaling, primary screen, cell-based, GFP fluorescence, uHTS; KKLEB NF-kB-GFP reporter, GFP fluorescence overnight; inhibition, % at 5 µM; 0.86% of 360,000 active;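 active means at least 50% inhibition at 5 µM, scaled per plate between neutral and stimulator controls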;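 further: PAF is a Pseudomonas aeruginosa culture filtrate used as stimulus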
CF NFkB conf: inhibitors of PAF-induced NF-kB signaling, retest, confirmation, cell-based, GFP fluorescence, single concentration. inhibition, % at 5 µM. 64% of 1,300 active. KKLEB CF airway cells, overnight. shares compounds with CF NFkB block; in the data active means inhibition above about 40%;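 further: stimulus PAF is a Pseudomonas aeruginosa filtrate and not platelet activating factor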
Mdm2 MdmX conf: retested Mdm2-MdmX interaction blockers, confirmation, cell-based, luminescence, single concentration, set 2 | shares compounds with HIF-2a block | SaOS-2 split-luciferase Mdm2/MdmX complementation | inhibition, % at 8 µM | 99% of 740 active | AID 504601, 2011;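 active means mean inhibition of the luminescence signal across two replicates at or above 26 percent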
Target sequence (O15151 whole entry, looked up): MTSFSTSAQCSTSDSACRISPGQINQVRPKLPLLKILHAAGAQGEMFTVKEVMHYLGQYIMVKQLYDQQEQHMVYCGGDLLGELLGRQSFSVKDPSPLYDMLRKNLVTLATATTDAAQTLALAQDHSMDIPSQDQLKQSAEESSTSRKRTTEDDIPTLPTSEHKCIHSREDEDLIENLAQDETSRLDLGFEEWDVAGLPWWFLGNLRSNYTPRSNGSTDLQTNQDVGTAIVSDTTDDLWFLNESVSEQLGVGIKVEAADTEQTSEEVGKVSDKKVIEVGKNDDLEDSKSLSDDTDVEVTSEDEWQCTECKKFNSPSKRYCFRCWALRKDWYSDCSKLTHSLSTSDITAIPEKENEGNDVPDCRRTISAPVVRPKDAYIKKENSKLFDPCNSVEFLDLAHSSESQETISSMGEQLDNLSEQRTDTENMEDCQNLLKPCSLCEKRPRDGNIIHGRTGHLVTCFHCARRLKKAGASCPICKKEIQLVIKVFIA
Target sequence (Q00987 whole entry, looked up): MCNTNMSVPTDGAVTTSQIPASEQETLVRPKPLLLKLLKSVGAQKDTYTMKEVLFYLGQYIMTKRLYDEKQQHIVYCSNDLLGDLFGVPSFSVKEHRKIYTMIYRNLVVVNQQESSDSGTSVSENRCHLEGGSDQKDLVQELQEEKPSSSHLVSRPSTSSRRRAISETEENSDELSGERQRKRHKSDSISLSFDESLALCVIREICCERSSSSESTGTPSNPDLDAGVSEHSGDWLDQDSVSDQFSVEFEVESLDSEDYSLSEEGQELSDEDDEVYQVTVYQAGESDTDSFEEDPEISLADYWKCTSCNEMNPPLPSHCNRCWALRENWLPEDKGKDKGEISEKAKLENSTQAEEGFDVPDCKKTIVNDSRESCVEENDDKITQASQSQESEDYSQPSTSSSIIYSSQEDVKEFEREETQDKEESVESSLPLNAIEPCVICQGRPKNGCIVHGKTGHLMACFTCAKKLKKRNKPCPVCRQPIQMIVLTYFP
HIF-2a inh conf: HIF-2a reporter inhibitor retest, confirmation, luminescence, 786-0 RCC cells; HIF-2a luciferase reporter luminescence, overnight; shares compounds with HIF-2a block; 56% of 1,800 active; inhibition, % at 18.8 µM;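 active means mean inhibition across four replicates of at least 40 percent at the single tested concentration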
HIF-1a cs: HIF-1a luciferase reporter signal reduction – MiaPaCa-2 cells, single concentration, counter-screen for HIF-2a inhibitor project, confirmation; shares compounds with HIF-2a block; inhibition, % at 18.8 µM; MiaPaCa-2 HIF-1a luciferase reporter, desferoxamine, overnight; 72% of 1,800 active;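 active means mean inhibition of the reporter signal across four replicates at the single tested dose of 50% or more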
Large screens that a line does not name were inactive (follow-up assays come after a bar, where shown). This is a sample that favours compounds with a hit; in the whole collection about 4% have one here.

COc1ccc(N=Nc2cc(C)c(O)c(CN3CCCCC3)c2)cc1	none
CCCCn1c(N)c(N(CC(C)C)C(=O)C2CCN(S(=O)(=O)c3ccc(C)c(C)c3)CC2)c(=O)[nH]c1=O	none
Nc1nc(N)nc(-c2cc(O)ccc2O)n1	CF NFkB block 54 | CF NFkB conf 72 | Mdm2 MdmX conf 101
CCN(CC(=O)Nc1c(F)cccc1F)C(=O)CCCN1C(=O)c2cccc3cccc(c23)C1=O	none
O=C(CCOc1ccccc1)NNC(=O)c1ccccc1	none
CC(CCCN(C)C)C(Cc1ccccc1)c1ccccc1 (stereo not given)	none
COc1cc(-c2nc(-c3ccc(NC(=O)c4ccc5c(c4)OCO5)cc3)no2)cc(OC)c1OC	CF NFkB block 58 | CF NFkB conf 42 | Mdm2 MdmX conf 88
O=C(NC1CCN(C(=O)Nc2ccccc2Cl)CC1)c1cccc(F)c1	none
CC(C)[C@H](NS(=O)(=O)c1ccccc1)C(=O)Nc1nccs1	none
CN1CCN(c2ccc(S(=O)(=O)N3CCOCC3)cc2NC(=O)COc2ccc(C#N)cc2)CC1	none
O=C(Nc1ccc(N2CCCC2)c(Cl)c1)c1ccc([N+](=O)[O-])o1	HIF-2a block 84, Peg3 prom inh 110, CF NFkB block 70 | CF NFkB conf inactive | HIF-2a inh conf 50 | HIF-1a cs 107
CCc1nc2ccc(C(=O)NCc3ccccc3OC)cn2c1N(C)Cc1ccc(N(C)C)cc1	none
CCOc1ccccc1-n1c(SC(C)C(=O)NCC2CCCO2)nc2ccccc2c1=O (stereo not given)	none
CCn1c(SCC(=O)Nc2ccccc2OC)nc2ccccc2c1=O	none
CC(=O)Nc1cccc(-c2csc(Nc3ccc(Cl)cn3)n2)c1	none
CS(=O)(=O)c1ccc(C(=O)OCC(=O)NC23CC4CC(CC(C4)C2)C3)cc1[N+](=O)[O-]	TWEAK-Fn14 inh 102, HIF-2a block 92, Peg3 prom inh 100, TROY signal inh 73, CF NFkB block 61 | CF NFkB conf inactive | HIF-2a inh conf 64 | HIF-1a cs 94
COc1ccc(OCC(=O)OCC(=O)c2ccc(OC)c(F)c2)cc1	none
COc1ccc(/C=C2\Oc3cc(OCC(=O)N4CCC[C@H]4CO)ccc3C2=O)c(OC)c1	none
Cc1cccc(C)c1NS(=O)(=O)c1ccc(-c2cnc(C3CC3)o2)cc1	HIF-2a block 47, CF NFkB block 65 | CF NFkB conf 73 | HIF-2a inh conf inactive | HIF-1a cs 51
CCCCN(c1ccccc1)c1ncnc(N)c1[N+](=O)[O-]	TWEAK-Fn14 inh 83, CF NFkB block 76 | CF NFkB conf 93 | Mdm2 MdmX conf 86
C[C@@H]1CC=C[C@H]2[C@H]1C(=O)N(Cc1ccccc1)[C@H]2c1ccc2ccccc2c1Br	HIF-2a block 42, CF NFkB block 74 | CF NFkB conf 54 | HIF-2a inh conf inactive | HIF-1a cs 72
Cn1nc(C(C)(C)C)cc1C(=O)N1CCCC(c2cc(C(=O)Nc3ccccc3Cl)no2)C1 (stereo not given)	none
CCOc1ccc(-c2onc(C(F)(F)F)c2-c2cscn2)c(O)c1	none
O=C1C=CC2C3C(=O)N(c4ccccc4)C(=O)C3C1N2Cc1ccccc1 (stereo not given)	TWEAK-Fn14 inh 95, HIF-2a block 86, Peg3 prom inh 102, TROY signal inh 55, CF NFkB block 80 | CF NFkB conf inactive | HIF-2a inh conf 98 | HIF-1a cs 104
COc1ccccc1-c1cc(C(F)(F)F)nc(S(C)(=O)=O)n1	HIF-2a block 78, Peg3 prom inh 105, TROY signal inh 53, CF NFkB block 69 | CF NFkB conf 40 | Mdm2 MdmX conf 102 | HIF-2a inh conf 68 | HIF-1a cs 105
CN(c1ncnc(N)c1[N+](=O)[O-])C1CCCCC1	TWEAK-Fn14 inh 81, TROY signal inh 52, CF NFkB block 84 | CF NFkB conf 93 | Mdm2 MdmX conf 87
Cc1cccc(C(=O)Nc2cc(S(=O)(=O)N3CCOCC3)ccc2N2CCCCC2)c1	none
O=C(NCCN1CCOCC1)c1cccc(S(=O)(=O)NCc2ccccc2)c1	none
C=C1C(=O)C2=CC1CCC(=O)C1(C)CCC(OC(C)=O)C(C)(C)C1CC2O (stereo not given)	TWEAK-Fn14 inh 101, HIF-2a block 86, Peg3 prom inh 99, CF NFkB block 83 | CF NFkB conf 83 | HIF-2a inh conf 95 | HIF-1a cs 105
Nc1ccc2oc(-c3ccccn3)nc2c1	none
O=C(NCCCc1ccccc1)c1cccc(NC(=O)C2CCC2)c1	none
C=C1C(=O)O[C@@H]2[C@H]1[C@@H](OC(=O)/C(C)=C/C)C/C(C)=C\C(=O)/C=C(\C)[C@@H]2O	TWEAK-Fn14 inh 67, HIF-2a block 95, Peg3 prom inh 111, CF NFkB block 86 | CF NFkB conf inactive | Mdm2 MdmX conf 103 | HIF-2a inh conf 73 | HIF-1a cs 102
COc1ccc(-c2cc(-c3nc4ccccn4c3NCc3ccccc3)ccc2OC)cc1	Peg3 prom inh 100, CF NFkB block 71 | CF NFkB conf 97 | Mdm2 MdmX conf 102
COc1ccc2cc3c(N)nn(C(=O)c4ccc(F)cc4)c3nc2c1	TWEAK-Fn14 inh 55, CF NFkB block 63 | CF NFkB conf 72 | Mdm2 MdmX conf 91

Screens (PubChem)
